Laboratory results taken from ChEMBL document CHEMBL2218924, “A broad activity screen in support of a chemogenomic map for kinase signalling research and drug discovery” (Biochem J, 2013).

What was measured:
[1] = target: T1, CDK3/cyclin E (Homo sapiens) (UniProt P24864+O96020+Q00526); conditions: at 1 µM
[2] = target: T1, CDK3/cyclin E (Homo sapiens); conditions: at 10 µM
[3] = target: T2, Cyclin-dependent kinase 5/CDK5 activator 1 (Homo sapiens) (UniProt Q00535+Q15078); conditions: at 1 µM
[4] = target: T2, Cyclin-dependent kinase 5/CDK5 activator 1 (Homo sapiens); conditions: at 10 µM
[5] = target: T2, Cyclin-dependent kinase 5/CDK5 activator 1 (Homo sapiens); conditions: at 1 µM; remark: listed apart in the source
[6] = target: T2, Cyclin-dependent kinase 5/CDK5 activator 1 (Homo sapiens); conditions: at 10 µM; remark: listed apart in the source
[7] = target: T3, CDK6/cyclin D3 (Homo sapiens) (UniProt P30281+Q00534); conditions: at 1 µM
[8] = target: T3, CDK6/cyclin D3 (Homo sapiens); conditions: at 10 µM
[9] = target: T4, Cyclin-dependent kinase 7/ cyclin H (Homo sapiens) (UniProt P51946+P50613); conditions: at 1 µM
[10] = target: T4, Cyclin-dependent kinase 7/ cyclin H (Homo sapiens); conditions: at 10 µM

T2 sequence (Q00535 whole entry): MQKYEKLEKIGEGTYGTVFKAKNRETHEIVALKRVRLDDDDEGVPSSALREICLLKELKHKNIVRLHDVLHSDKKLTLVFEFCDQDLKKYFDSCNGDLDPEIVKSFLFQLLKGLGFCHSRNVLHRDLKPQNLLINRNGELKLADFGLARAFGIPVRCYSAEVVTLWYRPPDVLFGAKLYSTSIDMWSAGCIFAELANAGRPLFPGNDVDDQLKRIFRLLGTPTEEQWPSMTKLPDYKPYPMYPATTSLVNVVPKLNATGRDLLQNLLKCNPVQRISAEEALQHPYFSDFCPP
T2 sequence (Q15078 99-307 partner limits assumed): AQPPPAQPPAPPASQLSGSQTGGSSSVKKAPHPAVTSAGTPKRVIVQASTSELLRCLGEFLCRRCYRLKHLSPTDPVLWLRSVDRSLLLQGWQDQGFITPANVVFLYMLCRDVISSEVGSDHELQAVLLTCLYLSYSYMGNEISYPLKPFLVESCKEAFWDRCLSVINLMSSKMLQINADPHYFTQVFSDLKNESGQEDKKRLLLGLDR
T1 sequence (O96020 whole entry, looked up): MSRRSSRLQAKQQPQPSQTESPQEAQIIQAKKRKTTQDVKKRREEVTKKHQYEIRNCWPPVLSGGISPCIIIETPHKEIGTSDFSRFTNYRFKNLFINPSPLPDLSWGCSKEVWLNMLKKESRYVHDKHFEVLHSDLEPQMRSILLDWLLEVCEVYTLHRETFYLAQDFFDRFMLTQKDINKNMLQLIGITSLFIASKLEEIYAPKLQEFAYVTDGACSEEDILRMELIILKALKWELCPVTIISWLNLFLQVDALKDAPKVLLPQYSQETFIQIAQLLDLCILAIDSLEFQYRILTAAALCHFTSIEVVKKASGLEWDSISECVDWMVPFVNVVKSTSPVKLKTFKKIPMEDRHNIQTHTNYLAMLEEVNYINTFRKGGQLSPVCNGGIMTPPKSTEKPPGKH
T1 sequence (P24864 whole entry, looked up): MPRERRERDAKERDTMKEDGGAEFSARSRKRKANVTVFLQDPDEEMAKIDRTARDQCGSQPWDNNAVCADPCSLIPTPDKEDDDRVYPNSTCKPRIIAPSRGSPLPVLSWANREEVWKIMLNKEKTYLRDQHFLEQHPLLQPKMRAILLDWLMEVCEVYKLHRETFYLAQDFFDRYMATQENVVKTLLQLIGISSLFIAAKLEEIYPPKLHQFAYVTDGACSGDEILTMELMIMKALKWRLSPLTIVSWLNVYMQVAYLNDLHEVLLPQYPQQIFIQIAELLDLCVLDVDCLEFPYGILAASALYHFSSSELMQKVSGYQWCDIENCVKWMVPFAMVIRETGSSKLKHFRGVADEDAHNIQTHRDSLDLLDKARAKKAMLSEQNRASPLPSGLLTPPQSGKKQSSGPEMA
T1 sequence (Q00526 whole entry, looked up): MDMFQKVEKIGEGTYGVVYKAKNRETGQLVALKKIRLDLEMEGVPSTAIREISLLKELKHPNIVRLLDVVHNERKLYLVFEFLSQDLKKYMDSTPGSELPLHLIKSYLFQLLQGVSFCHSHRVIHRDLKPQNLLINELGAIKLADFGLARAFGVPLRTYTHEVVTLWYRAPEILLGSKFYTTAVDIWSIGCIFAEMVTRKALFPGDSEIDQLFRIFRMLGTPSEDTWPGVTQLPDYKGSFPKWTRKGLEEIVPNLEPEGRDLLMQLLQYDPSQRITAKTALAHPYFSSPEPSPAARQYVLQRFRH

Structure (SMILES) | residual activity [1] | residual activity [2] | residual activity [3] | residual activity [4] | residual activity [5] | residual activity [6] | residual activity [7] | residual activity [8] | residual activity [9] | residual activity [10]
C[S+]([O-])c1ccc(-c2nc(-c3ccc(F)cc3)c(-c3ccncc3)[nH]2)cc1 (centres undefined) | 108% | 93% | 117% | 121% | 120% | 100% | 116% | 111% | 118% | 100%
CC(C)[C@H](CO)Nc1nc(Nc2cccc(Cl)c2)c2ncn(C(C)C)c2n1 | 14% | 3% | 0% | 0% | 1% | 0% | 98% | 44% | 17% | 1%
COC(=O)[C@@]1(O)C[C@H]2O[C@]1(C)n1c3ccccc3c3c4c(c5c6ccccc6n2c5c31)C(=O)NC4 | 27% | 2% | 4% | 1% | 3% | 1% | 15% | 4% | 55% | 16%
COc1cc2ncnc(Nc3ccc(OCc4ccccc4)cc3)c2cc1OC | 110% | 100% | 106% | 83% | 111% | 102% | 117% | 100% | 88% | 96%
c1cc(-c2cnn3cc(-c4ccc(OCCN5CCCCC5)cc4)cnc23)ccn1 |  | 41% | 55% | 10% | 73% | 19% | 68% | 11% | 50% | 9%
O=[N+]([O-])/C=C/c1ccc2c(c1)OCO2 | 87% | 88% | 97% | 106% | 91% | 96% | 99% | 98% | 81% | 119%
O=C1Nc2ccc3ncsc3c2/C1=C/c1c[nH]cn1 | 1% | -1% | 1% | 0% | 1% | -1% | 10% | 4% | 15% | 3%
CC(C)(C)c1cc(C=C(C#N)C#N)cc(Br)c1O | 109% | 103% | 107% | 113% | 96% |  | 113% | 101% |  | 
O=c1[nH]c2ccccc2n1C1CCN(Cc2ccc(-c3nc4cc5[nH]cnc5cc4nc3-c3ccccc3)cc2)CC1 | 105% | 82% | 95% | 77% | 100% | 104% | 105% | 103% | 98% | 85%
COc1ccc2c(c[n+](C)c3c4cc5c(cc4ccc23)OCO5)c1OC |  | 85% |  |  | 89% | 91% |  | 82% | 87% | 
CCc1nc(-c2ccc(OC)cc2)[nH]c1-c1ccncc1 | 102% |  | 101% |  | 109% |  |  |  |  | 
O=C1c2ccccc2-c2nc3nnnn3nc21 |  |  |  |  |  |  | 103% | 101% |  | 129%
N/C(=N\[N+](=O)[O-])N/N=C\c1ccc(-c2cccc([N+](=O)[O-])c2)o1 |  | 81% |  | 86% |  |  |  |  |  | 
O=C1NC(=O)c2c1c1c3ccccc3n3c1c1c2c2ccccc2n1C1CCC3O1 | 46% | 41% | 73% | 86% | 75% | 65% | 95% | 76% |  | 
COc1cc(OC)c(/C=C2\C(=O)Nc3ccccc32)c(OC)c1 | 84% | 78% | 88% | 85% | 99% | 77% | 90% | 77% | 90% | 84%
CN[C@@H]1C[C@H]2O[C@@](C)([C@@H]1OC)n1c3ccccc3c3c4c(c5c6ccccc6n2c5c31)C(=O)NC4 |  |  |  | 2% |  |  |  |  |  | 
CCn1cnc2c(Nc3cccc(Cl)c3)nc(N[C@@H]3CCCC[C@@H]3N)nc21 | 6% | 0% | 1% | 0% | 0% | -1% | 82% | 31% | 5% | -1%
COc1ccc2c(c1)/C(=C/c1cnc[nH]1)C(=O)N2 |  |  | 0% | 0% | 0% | 0% |  |  | 67% | 18%
